Active and inactive are the calls of the source. Rule for the calls: active = hit-call score of the fitted dose curve at least 0.9, where 1 is the maximum; inactive = score below 0.9.
biological target: human MARK1 CAMK Kinase, MARK1 (gene 4139) (UniProt Q9P0L2); assay: ERF_FR_ENZ_hMARK1: Eurofins (ERF) Enzymatic Radiometric [Km ATP] KinaseProfiler LeadHunter Assay for human MARK1 CAMK Kinase
Procedure: ERF_FR_ENZ_hMARK1 is a biochemical, single-readout assay that uses extracted gene-proteins in a cell-free assay. Measurements were taken 0.5 hour after chemical dosing in a 96-well plate. See MARK1 Human CAMK Kinase Enzymatic LANCE Assay [Km ATP], Cerep.ERF_FR_ENZ_hMARK1 is an assay component calculated from the ERF_FR_ENZ_hMARK1 assay. It is designed to measure enzyme activity using a type of enzyme reporter as detected by fluorescence intensity with LANCE technology.Data from the assay component ERF_FR_ENZ_hMARK1 was analyzed at the assay endpoint, ERF_FR_ENZ_hMARK1, in the positive analysis fitting direction relative to DMSO as the negative control and baseline of activity. Using a type of enzyme reporter, loss-of-signal activity can be used to understand changes in enzymatic activity as they relate to gene MARK1. To generalize the intended target to other relatable targets, this assay endpoint is annotated to the kinase intended target family, where the subfamily is serine/threonine kinase.
[…] is incubated with 50 mM Na-b-glycerophosphate pH 7.5, 0.1 mM EGTA, 30 uM […], 10 mM MgAcetate and [gamma-33P]-ATP (specific activity and concentration as required). The reaction is initiated by the […] addition of the Mg/ATP mix. After incubation for 40 minutes at room temperature, the reaction is stopped by the addition of phosphoric acid to a concentration of 0.5%. […]

human MARK1 CAMK Kinase, MARK1 (gene 4139), sequence (Q9P0L2 whole entry, looked up): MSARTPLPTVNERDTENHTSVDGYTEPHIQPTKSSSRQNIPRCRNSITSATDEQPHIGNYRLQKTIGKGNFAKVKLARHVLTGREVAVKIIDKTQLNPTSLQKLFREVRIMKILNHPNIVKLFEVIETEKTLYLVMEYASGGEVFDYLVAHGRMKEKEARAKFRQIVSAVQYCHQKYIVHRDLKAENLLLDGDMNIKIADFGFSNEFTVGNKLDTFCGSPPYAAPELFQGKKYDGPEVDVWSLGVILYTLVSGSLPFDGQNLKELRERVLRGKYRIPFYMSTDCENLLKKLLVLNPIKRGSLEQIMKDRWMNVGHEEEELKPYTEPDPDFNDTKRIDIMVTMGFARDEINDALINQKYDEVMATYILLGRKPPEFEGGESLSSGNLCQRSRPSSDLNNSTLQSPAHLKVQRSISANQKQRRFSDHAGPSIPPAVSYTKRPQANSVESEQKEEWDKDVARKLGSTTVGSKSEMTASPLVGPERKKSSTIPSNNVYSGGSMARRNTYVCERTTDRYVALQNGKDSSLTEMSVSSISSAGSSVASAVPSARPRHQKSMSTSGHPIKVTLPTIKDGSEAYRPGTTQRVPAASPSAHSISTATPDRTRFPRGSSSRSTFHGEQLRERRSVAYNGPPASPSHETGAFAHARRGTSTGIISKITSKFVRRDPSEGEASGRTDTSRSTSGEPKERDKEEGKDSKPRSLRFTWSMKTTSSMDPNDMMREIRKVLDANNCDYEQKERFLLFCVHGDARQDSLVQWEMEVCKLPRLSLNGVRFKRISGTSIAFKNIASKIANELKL

**Q.** O=C(/C=C/c1ccc(O)cc1)CC(=O)/C=C/c1ccc(O)cc1 was tested. Which outcome did it give?
**A.** inactive
